Compounds with a hit are over-represented: about 5.7% of the library has one in this group of screens.
KB-3-1 tox: KB-3-1 parental cell cytotoxicity. KB-3-1 viability, CellTiter-Glo ATP luminescence, 72 h. Potency, µM (top dose mostly 46.1 µM), most hits filed as cytotoxic. hit rate 1.4% among 400,000. AID 1347075; also: nearly all actives have a fitted effect of over 60% in size
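Parental KB-3-1 viability, qHTS format: 72 h compound exposure, 37 °C; CellTiter-Glo; media-only wells and DMSO plates as controls; concentration-effect fits on corrected data.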
HT1080NT lethal: kills 2HG-producing HT-1080-NT fibrosarcoma cells | HT-1080-NT fibrosarcoma viability, CellTiter-Glo ATP luminescence, 48 h | Potency, µM (top dose mostly 46.1 µM), for inactives: top-dose activity, negative = less viability, hits mostly cytotoxic | hit rate 1.6% among 360,000 | AID 686970;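 also: NT is the 2HG producing partner of a matched IDH1 knockdown line; 0% = DMSO-treated cells and -100% = media-only wells without cells; nearly all actives have a fitted effect of over 55% in size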
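Viability by CellTiter-Glo luminescence after 48 h compound exposure at 37C of HT-1080-NT cells (750/well, RPMI, 5% FBS). % activity scaled between DMSO wells and medium-only wells, then curve-fitted and categorized by curve class.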
KB-V1 MDR tox: kills drug-selected multidrug resistant KB-V1 cells | KB-V1 MDR cells viability, CellTiter-Glo, 72 h | Potency, µM (doses to about 46.1 µM), usual class: cytotoxic | hit rate 3.4% among 400,000 | AID 1347076; also: nearly all actives have a fitted effect of over 60% in size
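Potencies derive from concentration-effect curves fitted to normalized luminescence (CellTiter-Glo) of KB-V1 cells treated for 72 h at 37 degrees C in phenol-red-free DMEM containing 10% FBS.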
HT1080 IDH1KD tx: toxicity to HT-1080 IDH1 knockdown cells (counter line); HT-1080 IDH1 knockdown viability, ATP luminescence, 48 h; Potency, µM (series often up to 46.1 µM), inactives show at the top dose activity, negative = toxicity, actives largely listed as cytotoxic; hit rate 2% among 360,000;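 also: 0% = DMSO wells and -100% = cell-free medium wells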
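IDH1KD HT-1080 cells, 750/well, RPMI + 5% FBS; compound pinned after 2 h settling; 48 h, 37 °C; CellTiter-Glo luminescence; % activity normalised to DMSO and no-cell wells; curves fitted, classed by r2 and efficacy.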
* hit, by the source's call; i = inactive; u = inconclusive; x = no result given. Calls follow the shape of the dose curve; as a rule, active = well fitted curve in the direction sought with a large enough effect; inconclusive = small, poorly fitted or top-dose-only effect, or another doubt; inactive = no such curve, though single readings can be large; an effect the other way counts as inactive or inconclusive. Unless noted, % is scaled to controls: 0 for no effect and ±100 for the full control effect; potency is read from the fitted curve at half-maximal effect.

SMILES	KB-3-1 tox	HT1080NT lethal	KB-V1 MDR tox	HT1080 IDH1KD tx
C=C1C(=O)[C@]23C[C@H]1CCC2[C@]1(C)C(=O)CC[C@@](C)(C(=O)O)C1C[C@@H]3O (some centres not stated)	u	6.5µM*	i	8.2µM*
C/C(=N\NC(=O)c1c(Br)c(C)nn1C)c1cccc(NC(=O)C2CCC2)c1	u	15%	i	9%
COc1ccc(NC(=S)NNc2ccc([N+](=O)[O-])cc2S(=O)(=O)Nc2ccc(C)cc2C)cc1	u	23µM*	u	18µM*
Cc1c(C(=O)Nc2ccc(C(C)C)cc2)sc2nc3n(c(=O)c12)CCC3	u	x	i	x
CN(C)S(=O)(=O)c1ccc(Nc2nc(C3CC3)nc3c2nnn3Cc2ccccc2Cl)cc1	2.9µM*	u	u	5.8µM*
Cc1cccc(N=C2NN=C(c3ccccc3F)CS2)c1C	i	5%	i	0%
Cc1ccnc(N/C=C(/NC(=O)c2ccccc2)C(=O)N/N=C\c2ccc(Cl)cc2)n1	i	25%	i	12%
Cc1ccc2[nH]c3c(N4CCc5ccccc5C4)ncnc3c2c1	u	21µM*	u	-8%
CCCS(=O)(=O)c1nc(S(=O)(=O)c2ccc(C)cc2)c(N(C)Cc2ccccc2)s1	i	x	i	x
CCn1cc(C(=O)OCC(=O)Nc2cccc(S(=O)(=O)N3CCOCC3)c2)c(=O)c2ccc(C)nc21	i	6%	8.2µM*	-21%
CN(C)C(=O)COc1ccc2ccc(=O)oc2c1	i	-1%	i	0%
CCc1ccc(-n2c(=O)c3c4c(sc3n(CC(=O)c3ccc(Br)cc3)c2=O)CCC4)cc1	i	x	i	x
CSc1ccc(Cl)c(C(=O)Nc2ccc(Cl)cn2)c1	23µM*	6.5µM*	i	5.8µM*
CCCN1CCN(CCCNC(=O)c2ccc3c(Cl)c4c(nc3c2)CCCC4)CC1	i	u	i	u
CCOC(=O)c1ccc(NC(=O)NCCN2CCCCC2)cc1	16µM*	7%	i	-2%
c1ccc2c(c1)OCC(CNc1ncnc3sccc13)O2 (configuration not stated)	1.6µM*	0.73µM*	u	1.2µM*
Cc1ccc(NC(=O)c2ncn(CCCN(CCCn3cnc(C(=O)Nc4ccc(C)c(C)c4)n3)Cc3ccc4[nH]ccc4c3)n2)cc1C	i	16µM*	i	21µM*
O=C(Cc1cccs1)Nc1nc(-c2ccc(F)cc2F)cs1	23µM*	-15%	u	u
CCc1ccc2nc3n[nH]c(N)c3cc2c1	u	1%	12µM*	3%
COc1ccc(N2C(=O)CC(Sc3nnnn3-c3ccc(F)cc3)C2=O)cc1 (configuration not stated)	i	16µM*	i	4.1µM*
CC(C)(C)NC(=O)COC(=O)CNC(=O)C1CCCCC1	u	x	i	x
Cc1cccc(/C=C/c2onc(C)c2[N+](=O)[O-])n1	10µM*	u	u	6.5µM*
CCOC(=O)C1=C(O)c2ccccc2C(=O)/C1=C\c1ccc(C)cc1	u	u	u	18µM*
COc1ccc(CNC(=O)c2cc3ccccn3n2)c(OC)c1	i	x	i	x
CC(C)(C)c1ccc(NC(=O)COC(=O)c2ccccc2OCC(=O)Nc2ccc(Br)cc2)cc1	i	x	i	x
Fc1ccc(NCc2ccccc2-c2nnc(-c3ccccc3Cl)o2)cc1Cl	i	x	i	x
